# From paper PMC5540273 (PLoS ONE, 2017)
# Values joined by “and” are separate entries in the source; they are usually repeats but may differ in a detail not shown here. Equal values may be shown once. Read-outs that look alike come from different tables or passages of the source.
# Experiments:
# [1] = system: AAK1; details: concentration: 1 μM, replicates: in singlicate; n = 1
# [2] = system: ABL1-nonphosphorylated; details: concentration: 1 μM, replicates: in singlicate, n = 1
# [3] = system: ABL1-phosphorylated; details: concentration: 1 μM, replicates: in singlicate, n = 1
# [4] = system: ABL2; details: concentration: 1 μM, replicates: in singlicate, n = 1
# [5] = system: ACVR1B; details: concentration: 1 μM, replicates: in singlicate, n = 1
# [6] = system: ACVR1; details: concentration: 1 μM, replicates: in singlicate, n = 1
# [7] = system: ACVR2A; details: concentration: 1 μM, replicates: in singlicate, n = 1
# [8] = system: ACVR2B; details: concentration: 1 μM, replicates: in singlicate, n = 1
# [9] = system: ACVRL1; details: concentration: 1 μM, replicates: in singlicate, n = 1
# [10] = system: T1, ADCK3; details: concentration: 1 μM, replicates: in singlicate, n = 1
# T1 construct: gene CABC1
# [11] = system: ADCK4; details: concentration: 1 μM, replicates: in singlicate, n = 1
# [12] = system: AKT1; details: concentration: 1 μM, replicates: in singlicate, n = 1
# [13] = system: AKT2; details: concentration: 1 μM, replicates: in singlicate, n = 1
# [14] = system: AKT3; details: concentration: 1 μM, replicates: in singlicate, n = 1
# [15] = system: ALK; details: concentration: 1 μM, replicates: in singlicate, n = 1
# [16] = system: T2, AMPK-alpha1; details: concentration: 1 μM, replicates: in singlicate; n = 1
# T2 construct: gene PRKAA1
# 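Also: KINOMEscan kinase panel screen.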
compound,measurement,setting,value
O=c1cc(N2CCOCC2)nc2n(Cc3cccc(C(F)(F)F)c3)ccn12 [GSK2297543],%Inh,[1],0%
same,%Inh,[2],0%
same,%Inh,[3],0%
same,%Inh,[4],3%
same,%Inh,[5],0%
same,%Inh,[6],5%
same,%Inh,[7],0%
same,%Inh,[8],0%
same,%Inh,[9],0%
same,%Inh,[10],21%
same,%Inh,[11],16%
same,%Inh,[12],0%
same,%Inh,[13],0%
same,%Inh,[14],15%
same,%Inh,[15],0%
same,%Inh,[16],4%
COc1ccc(Nc2nccc(N3CCC(NC(=O)Nc4cc(C)ccc4C)C3)n2)cc1 (centres unmarked) [GSK1379741],%Inh,[1],17%
same,%Inh,[2],0%
same,%Inh,[3],0%
same,%Inh,[4],14%
same,%Inh,[5],0%
same,%Inh,[6],0%
same,%Inh,[7],0%
same,%Inh,[8],0%
same,%Inh,[9],0%
same,%Inh,[10],0%
same,%Inh,[11],32%
same,%Inh,[12],0%
same,%Inh,[13],10%
same,%Inh,[14],0%
same,%Inh,[15],25%
same,%Inh,[16],0%
O=C(NCCNc1ccnc(Nc2ccc(F)cc2)n1)Nc1ccccc1F [GSK1379880],%Inh,[1],0%
same,%Inh,[2],0%
same,%Inh,[3],0%
same,%Inh,[4],24%
same,%Inh,[5],0%
same,%Inh,[6],0%
same,%Inh,[7],0%
same,%Inh,[8],0%
same,%Inh,[9],0%
same,%Inh,[10],0%
same,%Inh,[11],19%
same,%Inh,[12],0%
same,%Inh,[13],0%
same,%Inh,[14],0%
same,%Inh,[15],25%
same,%Inh,[16],0%
COC(=O)Nc1nc2cc(Oc3ccc(NC(=O)Nc4cc(F)ccc4F)cc3)ccc2[nH]1.Cl [GW701424],%Inh,[1],30%
same,%Inh,[2],94.5%
same,%Inh,[3],40%
same,%Inh,[4],74%
same,%Inh,[5],0%
same,%Inh,[6],0%
same,%Inh,[7],0%
same,%Inh,[8],0%
same,%Inh,[9],0%
same,%Inh,[10],7%
same,%Inh,[11],40%
same,%Inh,[12],0%
same,%Inh,[13],4%
same,%Inh,[14],0%
same,%Inh,[15],28%
same,%Inh,[16],0%
Cc1nnc(-c2ccc3ncc(-c4ccc(S(C)=O)cc4)n3c2)o1 (centres unmarked),%Inh,[1],41%
same,%Inh,[2],44%
same,%Inh,[3],6%
same,%Inh,[4],7%
same,%Inh,[5],0%
same,%Inh,[6],0%
same,%Inh,[7],0%
same,%Inh,[8],0%
same,%Inh,[9],0%
same,%Inh,[10],0%
same,%Inh,[11],18%
same,%Inh,[12],3%
same,%Inh,[13],15%
same,%Inh,[14],2%
same,%Inh,[15],40%
same,%Inh,[16],1%
Cn1cc(-c2ccc3c(c2)CCN3C(=O)Cc2ccccc2Cl)c2c(N)ncnc21 [GSK2608885],%Inh,[1],25%
same,%Inh,[2],95.9%
same,%Inh,[3],23%
same,%Inh,[4],85%
same,%Inh,[5],0%
same,%Inh,[6],0%
same,%Inh,[7],0%
same,%Inh,[8],13%
same,%Inh,[9],3%
same,%Inh,[10],1%
same,%Inh,[11],88%
same,%Inh,[12],0%
same,%Inh,[13],0%
same,%Inh,[14],0%
same,%Inh,[15],0%
same,%Inh,[16],2%
O=C(NCCCN1CCOCC1)c1cccc(Nc2nccc(Nc3ccc(Oc4ccccc4)cc3)n2)c1 [GW663929],%Inh,[1],8%
same,%Inh,[2],73%
same,%Inh,[3],45%
same,%Inh,[4],47%
same,%Inh,[5],0%
same,%Inh,[6],14%
same,%Inh,[7],0%
same,%Inh,[8],5%
same,%Inh,[9],0%
same,%Inh,[10],15%
same,%Inh,[11],36%
same,%Inh,[12],0%
same,%Inh,[13],11%
same,%Inh,[14],0%
same,%Inh,[15],7%
same,%Inh,[16],0%
CC(C)(CN)c1nc(-c2ccc(Cl)c(O)c2)c(-c2ccncc2)[nH]1.O=C(O)C(F)(F)F [SB-477794],%Inh,[1],0%
same,%Inh,[2]; 1 µM,96.1% and 94.7%
same,%Inh,[3]; 1 µM,99.4% and 98.9%
same,%Inh,[4]; 1 µM,92.4% and 89%
same,%Inh,[5]; 1 µM,87% and 91.7%
same,%Inh,[6]; 1 µM,96.5% and 93.4%
same,%Inh,[7]; 1 µM,1% and 25%
same,%Inh,[8]; 1 µM,91.9% and 91%
same,%Inh,[9]; 1 µM,61% and 67%
same,%Inh,[10]; 1 µM,7% and 17%
same,%Inh,[11]; 1 µM,54% and 35%
same,%Inh,[12]; 1 µM,5% and 25%
same,%Inh,[13]; 1 µM,21% and 8%
same,%Inh,[14]; 1 µM,34% and 100%
same,%Inh,[15]; 1 µM,34% and 16%
same,%Inh,[16],0%
Nc1nc(-c2ccc3c(N)n[nH]c3c2)cc(N2CCCC2)n1 [GSK2227430],%Inh,[1],17%
same,%Inh,[2],0%
same,%Inh,[3],0%
same,%Inh,[4],0%
same,%Inh,[5],0%
same,%Inh,[6],0%
same,%Inh,[7],0%
same,%Inh,[8],0%
same,%Inh,[9],0%
same,%Inh,[10],0%
same,%Inh,[11],2%
same,%Inh,[12],0%
same,%Inh,[13],3%
same,%Inh,[14],0%
same,%Inh,[15],4%
same,%Inh,[16],0%
Nc1nccc(-c2c(-c3ccc(F)cc3)ncn2C2CCN(CC(F)(F)F)CC2)n1 [SB-236560],%Inh,[1],5%
same,%Inh,[2],46%
same,%Inh,[3],0%
same,%Inh,[4],0%
same,%Inh,[5],0%
same,%Inh,[6],19%
same,%Inh,[7],0%
same,%Inh,[8],0%
same,%Inh,[9],0%
same,%Inh,[10],0%
same,%Inh,[11],47%
same,%Inh,[12],0%
same,%Inh,[13],0%
same,%Inh,[14],0%
same,%Inh,[15],29%
same,%Inh,[16],0%
NS(=O)(=O)c1cccc(-c2ccc3nccc(-c4cccc(S(N)(=O)=O)c4)c3c2)c1 [GW867253],%Inh,[1],27%
same,%Inh,[2],36%
same,%Inh,[3],15%
same,%Inh,[4],0%
same,%Inh,[5],0%
same,%Inh,[6],0%
same,%Inh,[7],0%
same,%Inh,[8],0%
same,%Inh,[9],0%
same,%Inh,[10],0%
same,%Inh,[11],10%
same,%Inh,[12],2%
same,%Inh,[13],0%
same,%Inh,[14],10%
same,%Inh,[15],0%
same,%Inh,[16],0%
